Ten compounds from paper PMC5540273 (PLoS ONE, 2017) can be followed below.

Some test systems named below: PIP5K1A; PIP5K1C; PIP5K2B; PKMYT1; PKN1; PKN2; PLK1; PLK2; PLK3; PLK4; PRKCD; PRKCE; PRKCH; PRKCI; PRKCQ; PRKD1; PRKD2.
Common to all, as to conditions: concentration: 1 μM, replicates: in singlicate; n = 1
A further assay relates to T1, PIP5K2C.
T1 construct: gene PIP4K2C

The subject of a further assay is T2, PKAC-alpha.
T2 construct: gene PRKACA

The next assay has as its system T3, PKAC-beta.
T3 construct: gene PRKACB
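Also: KINOMEscan kinase panel screen.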

For `Cc1ccc(S(=O)(=O)Nc2ccc(Nc3nccc(Nc4cccc5[nH]ncc45)n3)cc2)cc1` [GSK581271], the “%Inh” value in the assay on PIP5K1A is 0%; in the assay on PIP5K1C, 31%; in the assay with PIP5K2B, 13%; in the assay on PIP5K2C, 57%; with PKAC-alpha, 0%; in the assay on PKAC-beta it was 0%. The “%Inh” value in the assay on PKMYT1 amounted to 15%; in the assay on PKN1 it was 22%; in the assay on PKN2 it was 0%; in the assay on PLK1, 0%; with PLK2 it was 0%; with PLK3, 0%. Also, the “%Inh” value in the assay with PLK4 was 1%; in the assay with PRKCD, 0%; with PRKCE, 0%; in the assay with PRKCH it was 0%; with PRKCI, 7%; with PRKCQ it was 0%. Also, the “%Inh” value in the assay on PRKD1 and in the assay on PRKD2 was 0% in each case.
As to `Nc1n[nH]c2cnc(-c3ccccc3)cc12` [SB-642124], the “%Inh” value in the assay with PIP5K1A is listed as 40%; in the assay on PIP5K1C, 0%; in the assay on PIP5K2B it was 32%; in the assay on PIP5K2C, 18%; in the assay with PKAC-alpha, 0%; in the assay with PKAC-beta it was 0%. For the same compound, the “%Inh” value in the assay on PKMYT1 is on record as 15%; in the assay with PKN1 it was 0%; with PKN2, 31%; in the assay with PLK1, 0%; in the assay with PLK2, 49%; with PLK3, 43%. Also, the “%Inh” value in the assay with PLK4 worked out at 1%; in the assay on PRKCD, 17%; with PRKCE, 24%; in the assay with PRKCH it was 38%; in the assay on PRKCI, 4%; in the assay on PRKCQ, 45%. For the same compound, the “%Inh” value with PRKD1 was 5%; in the assay on PRKD2, 4%.
On to `COc1cc(Nc2ncc3c(C)nc(-c4cc5ccccc5[nH]4)n3n2)cc(OC)c1OC` [GW869516], for which the “%Inh” value is reported as 0% in the assay on PIP5K1A; 89% in the assay with PIP5K1C; 29% in the assay with PIP5K2B; 90.3% in the assay with PIP5K2C; 0% in the assay with PKAC-alpha; 51% in the assay with PKAC-beta. The “%Inh” value in the assay with PKMYT1 was determined as 25%; in the assay on PKN1 it was 0%; in the assay with PKN2, 0%; in the assay with PLK1, 19%; with PLK2, 23%; in the assay with PLK3 it was 24%. Besides, the “%Inh” value in the assay on PLK4 came out at 0%; with PRKCD it was 43%; in the assay with PRKCE it was 0%; with PRKCH, 0%; with PRKCI, 45%; in the assay on PRKCQ it was 0%. Besides, the “%Inh” value with PRKD1 and in the assay with PRKD2 was 0% each time.
On to `Fc1ccc(-c2ncn(C3CCNCC3)c2-c2ccnc(Oc3ccc(-c4ccccc4)cc3)n2)cc1` [SB-245391], for which the “%Inh” value was 14% with PIP5K1A; 24% in the assay with PIP5K1C; 0% in the assay with PIP5K2B; 20% in the assay on PIP5K2C; 35% in the assay on PKAC-alpha; 31% in the assay on PKAC-beta. For the same compound, the “%Inh” value in the assay with PKMYT1 was 9%; in the assay with PKN1 it was 0%; in the assay with PKN2, 18%; with PLK1, 35%; in the assay on PLK2, 28%; with PLK3, 17%. Further, the “%Inh” value is reported as 27% with PLK4; 32% in the assay with PRKCD; 40% in the assay with PRKCE; 0% in the assay with PRKCH; 54% in the assay with PRKCI; 0% with PRKCQ. Also, the “%Inh” value in the assay with PRKD1 and in the assay with PRKD2 was 0% throughout.
Regarding `COc1ccc(Nc2nccc(NCCNC(=O)c3cc4ccccc4s3)n2)cc1` [GSK1379896], the “%Inh” value turned out to be 0% with PIP5K1A; 48% with PIP5K1C; 22% with PIP5K2B; 24% in the assay with PIP5K2C; 0% in the assay on PKAC-alpha; 0% in the assay on PKAC-beta. Moreover, the “%Inh” value stood at 0% with PKMYT1; 0% with PKN1; 0% in the assay with PKN2; 7% with PLK1; 0% with PLK2; 0% with PLK3. Moreover, the “%Inh” value in the assay with PLK4 stood at 0%; in the assay on PRKCD, 0%; in the assay with PRKCE it was 2%; with PRKCH, 0%; in the assay with PRKCI, 25%; in the assay with PRKCQ it was 9%. Besides, the “%Inh” value in the assay on PRKD1 and with PRKD2 was 0% in each case.
Take `CCS(=O)(=O)c1ccc(OC)c(Nc2nccc(-c3c(-c4cccc(NC(=O)c5c(F)cccc5F)c4)nn4ncccc34)n2)c1` [GSK326180]: the “%Inh” value with PIP5K1A was 0%; in the assay with PIP5K1C, 8%; with PIP5K2B it was 0%; with PIP5K2C, 40%; with PKAC-alpha, 0%; in the assay with PKAC-beta it was 0%. For the same compound, the “%Inh” value in the assay on PKMYT1 was determined as 0%; in the assay on PKN1 it was 0%; with PKN2, 0%; with PLK1, 0%; in the assay with PLK2, 0%; in the assay on PLK3, 5%. In addition, the “%Inh” value with PLK4 came to 16%; in the assay on PRKCD, 0%; with PRKCE, 12%; in the assay with PRKCH, 18%; in the assay on PRKCI, 16%; in the assay on PRKCQ it was 27%. The “%Inh” value was found to be 0% in the assay with PRKD1 and 9% with PRKD2.
Turning to `CSc1cccc2c(-c3ccncn3)c(-c3ccc(F)cc3)nn12` [GW514786], the “%Inh” value in the assay on PIP5K1A was 0%; in the assay on PIP5K1C it was 47%; with PIP5K2B, 8%; with PIP5K2C it was 8%; in the assay on PKAC-alpha, 14%; with PKAC-beta, 36%. Further, the “%Inh” value with PKMYT1 worked out at 6%; with PKN1, 0%; in the assay on PKN2 it was 0%; with PLK1 it was 7%; in the assay on PLK2 it was 40%; in the assay with PLK3, 0%. In addition, the “%Inh” value amounted to 2% in the assay on PLK4; 0% in the assay on PRKCD; 11% with PRKCE; 6% in the assay with PRKCH; 5% in the assay on PRKCI; 19% in the assay with PRKCQ. The results for the “%Inh” value in the assay with PRKD1 and with PRKD2 were 0% and 2%, respectively.
Regarding `Cl.c1ccc(-c2ccc3c(Nc4ccc5[nH]ccc5c4)ccnc3c2)nc1` [GW440138], the “%Inh” value in the assay on PIP5K1A amounted to 50%; in the assay with PIP5K1C, 66%; in the assay with PIP5K2B, 8%; with PIP5K2C, 65%; with PKAC-alpha, 0%; in the assay on PKAC-beta it was 0%. In addition, the “%Inh” value in the assay with PKMYT1, in the assay with PKN1, with PKN2, with PLK1, in the assay with PLK2 and in the assay with PLK3 was 0% each time. The “%Inh” value with PLK4 amounted to 9%; in the assay on PRKCD it was 0%; in the assay with PRKCE, 11%; in the assay with PRKCH, 12%; in the assay on PRKCI, 0%; with PRKCQ it was 0%. Also, the “%Inh” value in the assay on PRKD1 was 1%; in the assay on PRKD2, 2%.
Take `COc1cc(Nc2nccc(-c3c(-c4cccc(NC(=O)c5c(F)cccc5F)c4)nn4ccccc34)n2)cc(OC)c1OC` [GSK323521]: the “%Inh” value in the assay with PIP5K1A is recorded as 0%; in the assay on PIP5K1C, 45%; in the assay with PIP5K2B, 23%; in the assay with PIP5K2C it was 27%; with PKAC-alpha, 0%; in the assay with PKAC-beta, 6%. Besides, the “%Inh” value with PKMYT1 is given as 4%; in the assay with PKN1, 12%; in the assay with PKN2 it was 6%; in the assay with PLK1, 2%; with PLK2, 0%; with PLK3, 0%. Further, the “%Inh” value in the assay on PLK4 is listed as 6%; in the assay on PRKCD, 31%; with PRKCE, 17%; in the assay on PRKCH it was 22%; in the assay on PRKCI, 27%; in the assay on PRKCQ, 15%. Further, the “%Inh” value in the assay on PRKD1 stood at 8%; with PRKD2, 7%.
As to `Nc1ncc(-c2ccc3nccc(-c4ccncc4)c3c2)cc1S(=O)(=O)N1CCOCC1` [GSK1627798], the “%Inh” value came to 0% in the assay on PIP5K1A; 0% in the assay with PIP5K1C; 5% in the assay with PIP5K2B; 30% in the assay with PIP5K2C; 0% in the assay with PKAC-alpha; 0% with PKAC-beta. Besides, the “%Inh” value is given as 11% in the assay with PKMYT1; 12% in the assay on PKN1; 0% in the assay with PKN2; 0% in the assay with PLK1; 0% in the assay on PLK2; 0% in the assay on PLK3. In addition, the “%Inh” value is 0% in the assay on PLK4; 0% in the assay on PRKCD; 9% with PRKCE; 18% in the assay on PRKCH; 9% in the assay on PRKCI; 0% in the assay on PRKCQ. The “%Inh” value in the assay on PRKD1 amounted to 0%; in the assay with PRKD2 it was 3%.
